Values joined by “and” are separate entries in the source; they are usually repeats but may differ in a detail not shown here. Equal values may be shown once. The panel holds about 79,000 compounds, 15% with a hit somewhere; the sample as a whole holds those more often. No stated cut-off is given here; in the data, active means growth inhibition above about 70%; inactive means the rest.
Key:
[1] = NCI Yeast Anticancer Drug Screen. Data for the rad50 strain (AID 155);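 further: 0% = growth of vehicle-only cultures of the same strain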; settings: S. cerevisiae rad50 strain growth inhibition, active compounds read high; at 50.0 µM unless noted
In short: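 Compounds were tested on a yeast strain with an engineered DNA damage repair alteration; the reported value is growth inhibition normalised to vehicle treatment.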

[2] = NCI Yeast Anticancer Drug Screen. Data for the mec2-1 strain (AID 157); settings: S. cerevisiae mec2-1 strain, active compounds read high; at 50.0 µM unless noted
In short: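 Using mec2-1 yeast: add compound, measure growth, express inhibition versus vehicle-treated cultures.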

[3] = NCI Yeast Anticancer Drug Screen. Data for the sgs1 mgt1 strain (AID 161);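 further: 0% = growth of cultures given vehicle only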; settings: S. cerevisiae sgs1 mgt1 strain, active compounds read high; at 50.0 µM unless noted
In short: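 Yeast cells carrying a defined DNA-repair defect were exposed to test compounds. Growth inhibition was measured relative to vehicle-treated controls.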

[4] = NCI Yeast Anticancer Drug Screen. Data for the cln2 rad14 strain (AID 165);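 further: 0% = growth equal to vehicle treated cultures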; settings: S. cerevisiae cln2 rad14 strain, active compounds read high; at 50.0 µM unless noted
In short: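 Yeast strain cln2 rad14, bearing defects in cell cycle control and DNA repair, serves as the test system; values reflect growth inhibition compared with vehicle.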

[5] = NCI Yeast Anticancer Drug Screen. Data for the bub3 strain (AID 167); settings: S. cerevisiae bub3 mutant strain, active compounds read high; at 50.0 µM unless noted
In short: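 Growth of a checkpoint-deficient yeast mutant is measured after compound exposure. Values represent inhibition relative to vehicle.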

[6] = NCI Yeast Anticancer Drug Screen. Data for the mlh1 rad18 strain (AID 175); settings: S. cerevisiae mlh1 rad18 strain growth inhibition, active compounds read high; at 50.0 µM unless noted
In short: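 Steps: expose repair-defective yeast to compound; measure growth; express inhibition against vehicle-treated controls.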

Measured: growth inhibition

Cc1cc2ccccc2n1/C=C/C1=[N+](C)c2ccccc2C1(C)C
inactive: [1] 10.3% | [2] 6.25% | [3] 10.5% | [4] -38.9% | [5] 8.1% | [6] 25.9%

CCCCCCCCCCCCCCCCCCCCCCCCC(=O)O
inactive: [1] -18.6% | [2] -22.6% | [3] -11.4% | [4] 4.15% | [5] -33.5% | [6] -25.5%

Cc1ccc2oc3c(ccc(=O)n3C)c(=O)c2c1
inactive: [1] 28.6% | [2] 7.1% | [3] -17.6% | [4] -22.1% | [5] -35.5% | [6] -59.3%

CC1(C)C(=O)C=C(c2ccccc2)C1(O)c1ccccc1 (stereo unspecified)
inactive: [1] -9.45% | [2] -29.9% | [3] 16.9% | [4] 5.35% | [5] 22.4% | [6] -38.5%

COc1ccc(/C=N/NS(=O)(=O)c2ccc(NC(C)=O)cc2)cc1
inactive: [1] -15.2% | [2] -30.1% | [3] 16.4% | [4] 22.8% | [5] -21.8% | [6] -9.15%

CCCCCCC(O)C[N+](=O)[O-] (stereo unspecified)
inactive: [1] 0.3% | [2] -28.9% | [3] -11.8% | [4] -5% | [5] -2.75% | [6] -3.9%

CSCCCCC(N)C(=O)O (stereo unspecified)
inactive: [1] 0.05% | [2] 3% | [3] -0.9% | [4] -14% | [5] 12.4% | [6] -3.85%

CN(C)N=Nc1ccc(/C=C/C(=O)O)cc1
inactive: [1] 15.2% | [2] 4.8% | [3] 11.4% | [4] 1.65% | [5] 8.55% | [6] -4.95%

C[Si](C)(CCl)N([Si](C)(C)CCl)[Si](C)(C)CCl
inactive: [1] 13.1% | [2] 8.55% | [3] 0.7% | [4] -19.7% | [5] -2.6% | [6] -10.1%

CC1(C)OC(CI)C(COS(C)(=O)=O)O1 (stereo unspecified)
inactive: [1] 3.7% | [2] 3.2% | [3] 3.7% | [4] -25.2% | [5] -11.3% | [6] -2.25%

O=C(Nc1ccc(C(=O)O)cc1)Nc1cccc(Cl)c1
inactive: [1] -6.15% | [2] 2.1% | [3] -9.55% | [4] -14.3% | [5] 0.65% | [6] 7.4%

Nc1nc(N)c(N=O)c(Nc2ccccc2)n1
inactive: [1] 7.75% | [2] 6.9% | [3] -8.35% | [4] 0.45% | [5] 41.6% | [6] 43.4%

O=C(O)c1ccc(NCn2c(=S)sc3ccccc32)cc1
inactive: [1] 6.45% | [2] 3% | [3] 52% | [4] 26.9% | [5] 11.8% | [6] 11.1%

Cc1nc2c3c(ccc2[nH]c1=O)C(=O)c1ccccc1C3=O
inactive: [1] 19.4% | [2] 11.6% | [3] 17.7% | [4] 16.9% | [5] 13.9% | [6] 38.2%

COC(=O)C(Br)C(CCCN1C(=O)c2ccccc2C1=O)OC (stereo unspecified)
inactive: [1] 27.5% | [2] 7.55% | [3] 45.9% | [4] 8.5% | [5] 39.9% | [6] 19.1%

COc1ccc(CCC(=O)c2ccc(N)cc2)cc1
inactive: [1] -22.1% | [2] -16.4% | [3] -0.65% | [4] -11.5% | [5] -3.75% | [6] -22.3%

NC1CCC(C2CCC(N)CC2)CC1 (stereo unspecified)
inactive: [1] 17.1% | [2] 20.6% | [3] 3.7% | [4] -53% | [5] -6.45% | [6] -13.7%

Cc1ccc(/C=N/NC(N)=S)nn1
inactive: [1] 3.45% | [2] 2.25% | [3] -8.15% | [4] -67.4% | [5] 2.45% | [6] 5.4%

OCC12c3ccccc3C3c4ccccc4C1C32 (stereo unspecified)
inactive: [1] 10.2% | [2] -17.4% | [3] -4.05% | [4] -31.1% | [5] -18.9% | [6] 0.95%

O=C(O)C(=O)c1c(O)[nH]c2ccccc12
inactive: [1] 1.35% | [2] -10.1% | [3] 11.5% | [4] -14.8% | [5] -8% | [6] 17.6%

COc1ccc(C(N2CCNCC2)N2CCNCC2)cc1
inactive: [1] 13.7% | [2] 6.3% | [3] 19.6% | [4] -30.1% | [5] -3.5% | [6] 48.3%

COc1ccc(C)cc1NC(=O)OCCCl
inactive: [1] 3.1% | [2] 2.35% | [3] 2.65% | [4] 5.95% | [5] 11.1% | [6] -5.3%

NC(=S)/N=C/c1c(O)c2ccccc2oc1=O
inactive: [1] -15.8% | [2] 3.95% | [3] -37.5% | [4] 3.5% | [5] -12.7% | [6] -35%

COc1ccc(N/C=C/C2=[N+](C)c3ccccc3C2(C)C)c(OC)c1
inactive: [1] 1.85% and -24.3% | [2] -17.2% and -19.6% | [3] -8.5% and -20.9% | [4] 0.45% and -58.4% | [5] -5.55% and -2.4% | [6] 5.5% and -7.05%

C=CCNC1=C(NC(C)=O)C(=O)c2ccccc2C1=O
inactive: [1] 16.1% | [2] 0.95% | [3] 4.8% | [4] -31.2% | [5] 28.6% | [6] 12.4%

CCCC(=O)NC(Nc1ccc(S(=O)(=O)Nc2cc(C)on2)cc1)(C(=O)OCC)C(F)(F)F (stereo unspecified)
inactive: [1] 32.8% | [2] -18.9% | [3] 4.75% | [4] 18.1% | [5] -14.4% | [6] -40.8%

CC(C)NCC(O)COc1cccc2[nH]c3ccccc3c12 (stereo unspecified)
inactive: [1] -2.75% | [2] -8.45% | [3] -8.5% | [4] -36.4% | [5] -0.8% | [6] -0.4%

C=CCOC(=O)CCCC1=NC2=CC=CC3=NC(C)=NC(=N1)N23
inactive: [1] -1.1% | [2] 2.35% | [3] 1.45% | [4] 12.2% | [5] -17.3% | [6] 1.2%

CC1=C(CCC(=O)O)C(=O)C(CCC(=O)O)C(C)(C)C1 (stereo unspecified)
inactive: [1] 19.4% | [2] 7.45% | [3] 13.2% | [4] 56.6% | [5] 4.6% | [6] 8.15%

Cc1cc(C)c(C(=O)Cc2ccccc2)c(C)c1
inactive: [1] 18.4% | [2] 15.6% | [3] 20.2% | [4] 12.4% | [5] 11.4% | [6] 9.45%

CN(C)c1nc(S(C)(=O)=O)nc2nc(Cl)[nH]c12
inactive: [1] 6.2% | [2] -13.6% | [3] -0.85% | [4] -7.1% | [5] 3.65% | [6] -9.8%

CCOC(=O)c1cnc2c(cnn2CC)c1N1CCCCC1
inactive: [1] -13.9% | [2] 28.2% | [3] 18.9% | [4] -36.9% | [5] 36.6% | [6] 23.4%

Clc1ccc2[nH]c3c(c2c1)CCCC3
inactive: [1] 10.7% | [2] 0.45% | [3] 28.4% | [4] 1.6% | [5] 2.55% | [6] 28.8%

CCNC(=O)c1ccccc1S(C)=O (stereo unspecified)
inactive: [1] -18.8% | [2] -19.3% | [3] -17.9% | [4] -8.25% | [5] -9.15% | [6] -20.1%

C=C(C)C1CC[C@@](C)(O)[C@H](C#N)C1 (stereo partly specified)
inactive: [1] 6.15% | [2] -15.7% | [3] -22.8% | [4] -12.2% | [5] -38.5% | [6] -44%

Cc1ccc2nc(-c3ccc(F)cc3)cc(C(=O)O)c2c1
inactive: [1] 9.9% | [2] 2.05% | [3] 6.25% | [4] 17.9% | [5] 10.2% | [6] 26.1%

CCCCOC(=O)NC(Nc1ccc(S(N)(=O)=O)cc1)(C(F)(F)F)C(F)(F)F
inactive: [1] 5.95% | [2] 7.9% | [3] 2.95% | [4] -1.4% | [5] 12.1% | [6] 18.3%

CCN(CC)Cc1c(/C=C\c2cc(OC)c(OC)c(OC)c2)ccc(OC)c1O
inactive: [1] -7.05% | [2] 4.4% | [3] 14.1% | [4] 9.55% | [5] 15.3% | [6] -64%

COc1ccc(OC)c2[nH]c(Sc3c([N+](=O)[O-])ncn3C)nc12
inactive: [1] -5.95% | [2] -13.9% | [3] -15.4% | [4] 8.55% | [5] -15.2% | [6] -7.7%

COc1cc2c(cc1OC)C1Cc3ccccc3CCN1CC2 (stereo unspecified)
inactive: [1] -23.4% | [2] -7.1% | [3] -16.8% | [4] -23.8% | [5] -9.95% | [6] -19.4%

CN(C)c1ccc(/C=C(\NC(=O)c2ccccc2)c2nc3ccccc3c(=O)o2)cc1
inactive: [1] 8.45% | [2] 10.3% | [3] 3.95% | [4] 11.5% | [5] -15.8% | [6] -9.3%
